Data published in PubChem BioAssay (EPA / NIEHS).
Results filed as inconclusive are left out. Calls of active or inactive are those of the source. Rule for the calls, unless noted: active = hit-call score of the fitted dose curve at least 0.9, where 1 is the maximum; inactive = score below 0.9.

Experiments:
[1] = CCTE_Shafer_MEA_dev_burst_rate: CCTE's Neural Network Formation Assay for Burst Rate, Shafer Lab (AID 2284042);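 for AC50: potency for loss of burst rate below DMSO control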
How it was run: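 Rat primary cortical cultures on PEI/laminin MEA; compound from plating, re-dosed at DIV 5, 9 media change. Single-electrode bursts/recording length, well mean of active electrodes; AUC over DIV 5–12 recordings; loss-of-signal vs DMSO.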

[2] = CCTE_Shafer_MEA_dev_bursting_electrodes_number: CCTE's Neural Network Formation Assay for Number of Bursting Electrodes, Shafer Lab (AID 2284043; active = hit-call score of the fitted dose curve at least 0.9, where 1 is the maximum;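 for AC50: potency is for loss of bursting electrodes relative to DMSO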)
How it was run: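 Primary rat cortical neurons plated on 16-electrode MEA wells, exposed from day 0 with compound renewed at DIV 5 and 9. Electrodes bursting ≥1 burst per 2 min counted on days 5, 7, 9 and 12; trapezoidal AUC across days, fitted for loss versus DMSO.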

[3] = CCTE_Shafer_MEA_dev_interburst_interval_mean: CCTE's Neural Network Formation Assay for Mean Interburst Interval, Shafer Lab (AID 2284046);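 note: well-mean interburst interval of bursting electrodes as AUC over four recording days; curve fitted for decrease in interburst interval relative to DMSO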
How it was run: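 Rat cortical neurons, 1.5 x 10^5 cells/well, 48-well MEA; compound from day 0 through DIV 12, media and treatment renewed DIV 5/9. Recordings DIV 5, 7, 9, 12; well-mean interburst interval → trapezoidal AUC, loss direction vs DMSO.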

[4] = CCTE_Shafer_MEA_dev_inter_network_spike_interval_mean: CCTE's Neural Network Formation Assay for Mean Inter-network Spike Interval, Shafer Lab (AID 2284047)
How it was run: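 Primary rat cortical neurons on PEI-coated 48-well MEAs (16 electrodes/well) were exposed from plating day 0 to DIV 12, with dosing renewed at DIV 5 and 9. Recordings at DIV 5, 7, 9, 12 were collapsed by trapezoidal AUC, loss-of-signal fit vs DMSO.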

[5] = CCTE_Shafer_MEA_dev_spike_duration_mean: CCTE's Neural Network Formation Assay for Mean Spike Duration, Shafer Lab (AID 2284051);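 note: mean network spike duration pooled as area under curve over DIV 5 to 12 recordings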;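 for AC50: potency for a decrease in mean network spike duration versus DMSO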
How it was run: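 Rat cortical primary cultures, 48-well MEA (16 electrodes/well); compound from plating, renewed DIV 5, 9. Network spike duration (AxIS adaptive detector) recorded DIV 5/7/9/12, combined as trapezoidal AUC; loss direction vs DMSO.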

[6] = CCTE_Shafer_MEA_dev_network_spike_duration_std: CCTE's Neural Network Formation Assay for Standard Deviation of Network Spike Duration, Shafer Lab (AID 2284052);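 note: area under curve of spike duration SD across recording days 5 to 12; hits are decreases in network spike duration SD versus DMSO vehicle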
How it was run: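 Rat cortical cultures, 1.5 x 10^5 cells/well, exposed continuously from plating to DIV 12 with media/compound renewal at DIV 5, 9. Spontaneous activity recorded DIV 5/7/9/12, AxIS adaptive spike detector; AUC across days; negative direction vs DMSO.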

[7] = CCTE_Shafer_MEA_dev_per_network_spike_spike_number_mean: CCTE's Neural Network Formation Assay for Mean Number of Spikes in a Network Spike, Shafer Lab (AID 2284053);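 for AC50: fitted as decrease in spikes per network spike relative to DMSO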
How it was run: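 Rat cortical primary cultures on 48-well MEA; compound from day 0, re-dosed with full media change DIV 5, 9. Recorded DIV 5, 7, 9, 12; spikes in 0.05 s window at network-spike peak ÷ total network spikes; AUC; loss vs DMSO.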

[8] = CCTE_Shafer_MEA_dev_per_network_spike_spike_percent: CCTE's Neural Network Formation Assay for Percent of Spikes in a Network Spike, Shafer Lab (AID 2284054)
How it was run: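 Rat primary cortical neurons were grown on 48-well MEA plates (16 electrodes/well), exposed from plating day 0 through day 12, with treatment renewed on DIV 5 and 9. Percent of spikes within 0.05 s network-spike peaks was measured, summarised as AUC across days 5, 7, 9, 12.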

[9] = CCTE_Shafer_MEA_dev_LDH: CCTE's Lactate Dehydrogenase Assay for Cytotoxicity in the Neural Network Formation Assay, Shafer Lab (AID 2284068; active = hit-call score of the fitted dose curve at least 0.9, where 1 is the maximum;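 note: exposure for twelve days from plating with re-dosing on DIV 5 and 9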)
How it was run: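 Rat cortical primary neurons, MEA culture; dosing day 0–12, full medium plus compound exchange DIV 5, 9. Read-out: LDH enzyme activity, spectrophotometric. DMSO = negative control/baseline; signal loss → cytotoxicity.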

[10] = CCTE_Shafer_MEA_dev_mutual_information_norm: CCTE's Neural Network Formation Assay for Mutual Information Normalization, Shafer Lab (AID 2284091);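 for AC50: mutual information between electrodes summarised as area under curve across four recording days; potency is for a decrease in mutual information relative to DMSO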
How it was run: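 Primary rat cortical neurons on PEI-coated 48-well MEA plates, 1.5 x 10^5 cells/well, exposed from day 0 through day 12 with re-dosing at DIV 5 and 9. Mutual information between electrodes recorded days 5, 7, 9, 12; trapezoidal AUC, loss-of-signal fit versus DMSO.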

[11] = CCTE_Shafer_MEA_dev_correlation_coefficient_mean: CCTE's Neural Network Formation Assay for Mean Correlation Coefficient, Shafer Lab (AID 2284093);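 for AC50: well mean pairwise spike train correlation integrated as AUC over recording days 5 to 12; potency fitted for loss of correlation relative to DMSO vehicle wells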
How it was run: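 Rat cortical cultures, 1.5 x 10^5 cells/well, dosed from day 0 for 12 days. Spontaneous spikes recorded DIV 5/7/9/12; electrode-pair correlation coefficients averaged, AUC taken. Fit in loss direction vs DMSO.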

[12] = UKN5_HCS_SBAD2_cell_viability: Viability Assessment in the University of Konstanz (UKN) Leist Lab Neurite Outgrowth Assay in human iPSC-derived immature Dorsal Root Ganglia Neurons (UKN5) (AID 2284056)
How it was run: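 iPSC-derived immature peripheral neurons (SBAD2) seeded on Matrigel with CHIR99021, SU5402 and DAPT, dosed 1 h later for 24 h. Viability from Hoechst H-33342 and calcein-AM live staining, high-content imaging; bidirectional fit versus DMSO.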

[13] = UKN5_HCS_SBAD2_neurite_outgrowth: University of Konstanz (UKN) Leist Lab Neurite Outgrowth Assay in human iPSC-derived immature Dorsal Root Ganglia Neurons (UKN5) (AID 2284070); details: actives raise or lower the signal
How it was run: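 Human iPSC-derived immature DRG neurons (SBAD2) on Matrigel with CHIR99021 (1.5 uM), SU5402 (5 uM), DAPT (5 uM); compounds added 1 h post-seeding for 24 h. Calcein-AM neurite area imaged; bidirectional fit vs DMSO.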

[14] = CCTE_Shafer_MEA_dev_AB: CCTE's Alamar Blue Assay for Cytotoxicity in the Neural Network Formation Assay, Shafer Lab (AID 2284083; active = hit-call score of the fitted dose curve at least 0.9, where 1 is the maximum;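 note: resazurin reduction fluorescence as viability of cultured neurons; twelve days of exposure from plating with re-dosing on DIV 5 and 9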)
How it was run: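 Rat cortical primary cultures, 1.5 x 10^5 cells/well on MEA; continuous compound exposure over 12 days of network development, re-dosed with full medium change DIV 5 and 9. Alamar Blue fluorescence; loss of signal = cytotoxicity vs DMSO baseline.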

[15] = CCTE_Shafer_MEA_acute_LDH: CCTE's Lactate Dehydrogenase Assay for Cytotoxicity in the Neural Acute Assay, Shafer Lab (AID 2284086; active = hit-call score of the fitted dose curve at least 0.9, where 1 is the maximum;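 note: active means LDH release rises above DMSO vehicle level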)
How it was run: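 Primary rat cortical neurons on 48-well MEA plates, treated on day 13 or 15 post-plating. After the 40-min recording with compound, medium LDH release was read by absorbance at 490 nm. Gain of signal was fitted against DMSO negative control.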

[16] = UKN2_HCS_IMR90_neural_migration: University of Konstanz (UKN) Leist Lab Neural Crest Cell Migration Assay in human induced IMR90 Pluripotent Stem Cells (UKN2) (AID 2284204); details: actives raise or lower the signal
How it was run: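 iPSC-derived IMR90 neural crest cells seeded around stoppers on PLO/laminin/fibronectin; migration started in N2-S medium with EGF/FGF, compounds added after 24 h for 24 h. Migration into cell-free area imaged after calcein-AM/Hoechst staining; bidirectional fit versus DMSO.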

[17] = test system: DIO2 (gene 1734); assay: CCTE_GLTED_hDIO2: CCTE's human Deiodinase 2 (DIO2) Inhibition Assay, Great Lakes Toxicology and Ecology Division (GLTED) Lab (AID 2284050; active = hit-call score of the fitted dose curve at least 0.9, where 1 is the maximum)
How it was run: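 Cell-free human DIO2 enzyme was incubated with test chemical for 3 h; iodide liberated from substrate was then quantified by the Sandell-Kolthoff reaction (absorbance), run in triplicate. Loss of signal versus DMSO baseline indicated inhibition.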

[18] = test system: DIO3 (gene 1735); assay: CCTE_GLTED_hDIO3: CCTE's human Deiodinase 3 (DIO3) Inhibition Assay, Great Lakes Toxicology and Ecology Division (GLTED) Lab (AID 2284055; active = hit-call score of the fitted dose curve at least 0.9, where 1 is the maximum;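 note: potency is for inhibition seen as loss of released iodide signal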)
How it was run: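 Cell-free assay with human DIO3 enzyme produced by adenovirus expression; enzyme incubated with test chemical for 3 hours. Liberated iodide then measured by Sandell-Kolthoff absorbance; loss of signal versus DMSO baseline indicates inhibition, run in triplicate.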

[19] = molecular target: Estrogen receptor (Homo sapiens) (UniProt P03372); assay: CCTE_Deisenroth_AIME_384WELL_LUC_Shift: CCTE's 384-well Estrogen Receptor Transactivation Assay with AIME metabolic competence data shift (ERTA luciferase; difference in metabolism positive and negative), Deisenroth Lab (AID 2284041);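 note: shift is response with S9 minus without S9 so positive means metabolism raised ER signal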
Sequence of Estrogen receptor (Homo sapiens) (P03372 whole entry, looked up): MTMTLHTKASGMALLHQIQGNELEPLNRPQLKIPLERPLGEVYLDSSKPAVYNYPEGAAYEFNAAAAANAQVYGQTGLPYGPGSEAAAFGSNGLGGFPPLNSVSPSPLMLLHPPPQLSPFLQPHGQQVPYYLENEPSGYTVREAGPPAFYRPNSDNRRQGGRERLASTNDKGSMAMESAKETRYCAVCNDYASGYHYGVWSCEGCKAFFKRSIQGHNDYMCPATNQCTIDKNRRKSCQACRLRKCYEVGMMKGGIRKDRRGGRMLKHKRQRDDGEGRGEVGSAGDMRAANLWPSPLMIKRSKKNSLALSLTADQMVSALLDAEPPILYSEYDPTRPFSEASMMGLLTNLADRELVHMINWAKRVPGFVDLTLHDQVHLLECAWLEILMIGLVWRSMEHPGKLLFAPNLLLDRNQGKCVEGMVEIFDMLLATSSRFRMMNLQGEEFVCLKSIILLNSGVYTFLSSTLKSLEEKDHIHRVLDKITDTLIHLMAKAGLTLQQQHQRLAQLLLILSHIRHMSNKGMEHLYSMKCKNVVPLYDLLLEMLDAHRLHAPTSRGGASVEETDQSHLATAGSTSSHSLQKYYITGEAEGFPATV
How it was run: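 Chemicals (0.002–200 uM, 10 points) pre-incubated 2 h with alginate-encapsulated induced male Sprague Dawley rat liver S9 or S9-free, then medium applied 24 h to VM7Luc4E2 cells; luciferase. Endpoint is per-concentration difference, S9-positive minus negative.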

Measured: AC50

O=C(O)CCC(F)(F)C(F)(F)C(F)(F)C(F)(F)C(F)(F)F
not listed: [12] | [13] | [14] | [15] | [16] | [17] | [18] | [19]
inactive: all other assays above

FC(F)=C(F)C(F)(F)C(F)(F)C(F)(F)C(F)F
inactive: [1] | [3] | [4] | [5] | [6] | [7] | [8] | [10] | [11]

O=C(CCCN1CCC(O)(c2ccc(Cl)cc2)CC1)c1ccc(F)cc1
active: [1] 531 nM | [2] 1650 nM | [3] 3120 nM | [5] 1780 nM | [6] 1880 nM | [7] 753 nM | [8] 2980 nM | [12] 55600 nM | [9] 7350 nM | [13] 20200 nM | [10] 163 nM | [11] 1740 nM
inactive: [4] | [14] | [15] | [16]

COC(=O)C(F)(F)C(F)(F)C(F)(F)F
inactive: [1] | [2] | [3] | [4] | [5] | [6] | [7] | [8] | [10] | [11]

O=C(O)C(F)(F)OC(F)(F)C(F)(F)OC(F)(F)C(F)(F)OC(F)(F)C(F)(F)C(F)(F)C(F)(F)F
active: [17] 60500 nM | [18] 37100 nM
not listed: [2] | [12] | [13] | [15] | [16] | [19]
inactive: all other assays above

NC(=NCCCCCCN=C(N)/N=C(\N)Nc1ccc(Cl)cc1)/N=C(\N)Nc1ccc(Cl)cc1
inactive: [19]
active: [17] 13000 nM | [18] 2650 nM

O=CC(F)(F)C(F)(F)C(F)(F)C(F)F
inactive: [1] | [2] | [3] | [4] | [5] | [6] | [7] | [8] | [10] | [11]

CCCCCCCCCC=CCC1CC(=O)OC1=O (stereo not given)
inactive: [19]
active: [17] 64300 nM | [18] 27200 nM

Nc1ccn([C@@H]2O[C@H](CO)[C@@H](O)C2O)c(=O)n1 (stereo not given in full)
inactive: [4] | [12] | [16]
active: [1] 314 nM | [2] 333 nM | [3] 695 nM | [5] 358 nM | [6] 239 nM | [7] 205 nM | [8] 119 nM | [9] 1000 nM | [13] 611 nM | [14] 969 nM | [10] 74.4 nM | [11] 91.9 nM
